Active and inactive are the calls of the source. The calls were made as follows: active = hit-call score of the fitted dose curve at least 0.9, where 1 is the maximum; inactive = score below 0.9.

Read-out in assay [1]: Interleukin-1 alpha (IL1a), IL1A (gene 3552)
Put plainly: BSK_KF3CT_IL1a: BioMAP Diversity Plus: KF3CT Assay for Interleukin-1 alpha (IL1a) Biomarker Activity (AID 2283070). To be noted: primary human keratinocytes with fibroblasts; actives raise or lower the signal. In short, it runs like this:
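Primary skin co-culture (keratinocytes, foreskin fibroblasts), 24 h exposure; ELISA for IL-1a; bidirectional curve fit vs DMSO.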

Read-out in assay [2]: TIMP metallopeptidase inhibitor 2 (TIMP2), TIMP2 (gene 7077)
Briefly: BSK_KF3CT_TIMP2: BioMAP Diversity Plus: KF3CT Assay for TIMP metallopeptidase inhibitor 2 (TIMP2) Biomarker Activity (AID 2283071). Conditions: primary human keratinocytes with fibroblasts; actives raise or lower the signal. In short, it runs like this:
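ELISA readout of TIMP-2 in keratinocyte plus foreskin fibroblast co-cultures (human skin primary cells), 24 h post-dose. Gain or loss of signal fitted relative to DMSO.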

Read-out in assay [3]: Transforming growth factor beta 1 (TGFb1), TGFB1 (gene 7040)
Briefly: BSK_KF3CT_TGFb1: BioMAP Diversity Plus: KF3CT Assay for Transforming growth factor beta 1 (TGFb1) Biomarker Activity (AID 2283072). To be noted: primary human keratinocytes with fibroblasts; actives raise or lower the signal. In short, it runs like this:
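Read-out: ELISA for TGF-b1 in keratinocyte/foreskin fibroblast human skin co-culture, 24 h after dosing; bidirectional curve fit vs DMSO baseline; gain or loss of signal scored.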

Read-out in assay [4]: C-C motif chemokine 2 (Homo sapiens) (UniProt P13500)
Put plainly: BSK_KF3CT_MCP1: BioMAP Diversity Plus: KF3CT Assay for Monocyte Chemoattractant Protein 1 (MCP1/CCL2) Biomarker Activity (AID 2283073). To be noted: primary human keratinocytes with fibroblasts; actives raise or lower the signal. In short, it runs like this: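 ELISA read-out of MCP-1, 24 h post-dose, in primary human skin keratinocytes co-cultured with fibroblasts. Parallel SRB staining monitors cytotoxicity; changes fitted both directions relative to DMSO.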

Read-out in assay [5]: Matrix Metallopeptidase 9 (MMP9), MMP9 (gene 4318)
Briefly: BSK_KF3CT_MMP9: BioMAP Diversity Plus: KF3CT Assay for Matrix Metallopeptidase 9 (MMP9) Biomarker Activity (AID 2283074). Conditions: primary human keratinocytes with fibroblasts; actives raise or lower the signal. In short, it runs like this: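 ELISA read-out of MMP-9 at 24 h post-dosing in a co-culture of human skin keratinocytes and foreskin fibroblasts. Gain or loss of signal was fitted in both directions against DMSO.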

Read-out in a further assay: CD40, CD40 (gene 958)
Briefly: BSK_LPS_CD40: BioMAP Diversity Plus: LPS Assay for CD40 Biomarker Activity (AID 2283076). Conditions: primary human HUVEC with PBMC; actives raise or lower the signal. Put shortly: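 In the LPS system of human endothelial cells with peripheral blood mononuclear cells, CD40 levels were read by ELISA 24 h post-treatment. Signal changes in either direction were fitted against the DMSO baseline, with parallel SRB protein staining.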

Read-out in assay [6]: E-selectin (Homo sapiens) (UniProt P16581)
Put plainly: BSK_LPS_Eselectin: BioMAP Diversity Plus: LPS Assay for Eselectin Biomarker Activity (AID 2283077). To be noted: primary human HUVEC with PBMC; actives raise or lower the signal. In short, it runs like this:
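E-selectin ELISA on LPS-stimulated endothelial cell/PBMC co-cultures, read 24 h post-treatment; gains and losses fitted against DMSO. Parallel SRB staining (0.1% SRB after 10% TCA fixation, 560 nm) flags overt cytotoxicity.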

Assay [7] in a line: BSK_LPS_SRB: Viability Assessment in the BioMAP Diversity Plus: LPS Assay (AID 2283079).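 Also: total protein by sulforhodamine B absorbance as a cytotoxicity measure; measured one day after compound addition.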 To be noted: primary human HUVEC with PBMC. Put shortly: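 SRB viability endpoint: cells fixed with 10% TCA, stained with 0.1% SRB, read at 560 nm, 24 h post-dose. HUVEC/PBMC co-culture; signal change in either direction scored relative to DMSO.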
Read-out in assay [8]: Interleukin-1 alpha (IL1a), IL1A (gene 3552)
Briefly: BSK_LPS_IL1a: BioMAP Diversity Plus: LPS Assay for Interleukin-1 alpha (IL1a) Biomarker Activity (AID 2283080). Conditions: primary human HUVEC with PBMC; actives raise or lower the signal. In short, it runs like this: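 Readout is IL-1a level by ELISA, 24 h post-dose, fitted as gain or loss relative to DMSO. System: LPS-activated human primary co-culture of vascular endothelium and peripheral blood mononuclear cells, with parallel SRB total-protein cytotoxicity.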

Read-out in assay [9]: Monocyte Chemoattractant Protein-1 (MCP1), CCL2 (gene 6347)
Put plainly: BSK_LPS_MCP1: BioMAP Diversity Plus: LPS Assay for Monocyte Chemoattractant Protein-1 (MCP1) Biomarker Activity (AID 2283081). Conditions: primary human HUVEC with PBMC; actives raise or lower the signal. In short, it runs like this:
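Secreted MCP-1 read by ELISA at 24 h post-dosing in an LPS-activated co-culture of endothelial cells with peripheral blood mononuclear cells. Fits run in both directions, DMSO as baseline; parallel SRB staining tracks overt cytotoxicity.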

Assay [10] is described as follows: BSK_LPS_PGE2: BioMAP Diversity Plus: LPS Assay for Prostaglandin E2 (PGE2) Biomarker Activity (AID 2283082).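 As to AC50: secreted prostaglandin E2 measured by ELISA in LPS-stimulated co-culture.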 Conditions: primary human HUVEC with PBMC; actives raise or lower the signal. Put shortly:
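ELISA read-out of PGE2 from human umbilical vein endothelial cells co-cultured with peripheral blood mononuclear cells under LPS, 24 h post-dose. Gain or loss of signal scored relative to DMSO baseline.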

Read-out in assay [11]: Macrophage colony-stimulating factor (MCSF), CSF1 (gene 1435)
Put plainly: BSK_LPS_MCSF: BioMAP Diversity Plus: LPS Assay for Macrophage colony-stimulating factor (MCSF) Biomarker Activity (AID 2283083). To be noted: primary human HUVEC with PBMC; actives raise or lower the signal. Put shortly:
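Bidirectional fitting against DMSO was applied to M-CSF levels read by ELISA at 24 h post-dose. The system pairs human umbilical vein endothelium with peripheral blood mononuclear cells; parallel SRB staining tracked cytotoxicity.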

Read-out in assay [12]: Tumor necrosis factor (Homo sapiens) (UniProt P01375)
Briefly: BSK_LPS_TNFa: BioMAP Diversity Plus: LPS Assay for Tumour Necrosis Factor alpha (TNFa) Biomarker Activity (AID 2283085).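 As to AC50: TNFa protein level quantified by ELISA in the co-culture.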 Conditions: primary human HUVEC with PBMC; actives raise or lower the signal. In short, it runs like this:
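HUVEC/PBMC co-culture, LPS-stimulated; 24 h post-dose; TNFa by ELISA; gain or loss of signal fitted bidirectionally vs DMSO baseline.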

Read-out in assay [13]: Vascular cell adhesion molecule 1 (VCAM1), VCAM1 (gene 7412)
Put plainly: BSK_LPS_VCAM1: BioMAP Diversity Plus: LPS Assay for Vascular cell adhesion molecule 1 (VCAM1) Biomarker Activity (AID 2283086). To be noted: primary human HUVEC with PBMC; actives raise or lower the signal. Put shortly: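 ELISA read-out of VCAM-1 at 24 h post-dosing in an LPS-driven HUVEC/PBMC primary human co-culture; gain or loss of signal fitted bidirectionally against DMSO baseline. Cytotoxicity tracked in parallel cultures by SRB total-protein staining.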

Read-out in another assay: CD38, CD38 (gene 952)
Briefly: BSK_SAg_CD38: BioMAP Diversity Plus: SAg Assay for CD38 Biomarker Activity (AID 2283087). Conditions: primary human HUVEC with PBMC; actives raise or lower the signal. In short, it runs like this:
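Measures CD38 on a human endothelial/PBMC co-culture driven by SEB and TSST-1, 24 h after compound exposure, using ELISA with fluorescence detection; DMSO defines baseline for bidirectional curve fitting.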

Read-out in a further assay: CD69, CD69 (gene 969)
Briefly: BSK_SAg_CD69: BioMAP Diversity Plus: SAg Assay for CD69 Biomarker Activity (AID 2283089). Conditions: primary human HUVEC with PBMC; actives raise or lower the signal. Put shortly:
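ELISA, fluorescence read-out: CD69 on human umbilical vein endothelial cell + PBMC co-culture, 24 h post-dosing. Gain or loss of signal fitted bidirectionally against DMSO baseline.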

Read-out in assay [14]: Tissue Factor, F3 (gene 2152)
Briefly: BSK_LPS_TissueFactor: BioMAP Diversity Plus: LPS Assay for Tissue Factor Biomarker Activity (AID 2283084). To be noted: primary human HUVEC with PBMC; actives raise or lower the signal. Put shortly:
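Compound was added to an endothelial cell/PBMC co-culture, and after 24 h tissue factor (CD142) was read by ELISA. Gain or loss of signal was fitted against a DMSO baseline, and parallel SRB staining (560 nm) tracked overt cytotoxicity.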

Chain of E-selectin (Homo sapiens) (P16581 whole entry, looked up): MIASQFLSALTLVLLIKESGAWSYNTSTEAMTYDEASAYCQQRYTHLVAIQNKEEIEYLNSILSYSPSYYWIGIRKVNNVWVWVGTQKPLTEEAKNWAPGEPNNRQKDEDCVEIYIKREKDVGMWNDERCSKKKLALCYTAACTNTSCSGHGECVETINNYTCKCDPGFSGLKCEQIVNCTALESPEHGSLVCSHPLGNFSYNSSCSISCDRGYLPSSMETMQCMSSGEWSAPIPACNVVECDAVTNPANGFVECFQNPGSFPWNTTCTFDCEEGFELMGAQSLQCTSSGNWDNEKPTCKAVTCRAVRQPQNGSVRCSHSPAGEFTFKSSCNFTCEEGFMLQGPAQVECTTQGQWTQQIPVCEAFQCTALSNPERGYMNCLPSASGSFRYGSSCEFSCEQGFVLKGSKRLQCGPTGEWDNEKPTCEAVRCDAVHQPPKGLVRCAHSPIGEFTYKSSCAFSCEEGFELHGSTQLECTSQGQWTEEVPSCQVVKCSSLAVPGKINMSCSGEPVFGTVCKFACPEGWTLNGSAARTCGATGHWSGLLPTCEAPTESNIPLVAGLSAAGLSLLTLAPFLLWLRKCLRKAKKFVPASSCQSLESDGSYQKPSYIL
Chain of Tumor necrosis factor (Homo sapiens) (P01375 whole entry, looked up): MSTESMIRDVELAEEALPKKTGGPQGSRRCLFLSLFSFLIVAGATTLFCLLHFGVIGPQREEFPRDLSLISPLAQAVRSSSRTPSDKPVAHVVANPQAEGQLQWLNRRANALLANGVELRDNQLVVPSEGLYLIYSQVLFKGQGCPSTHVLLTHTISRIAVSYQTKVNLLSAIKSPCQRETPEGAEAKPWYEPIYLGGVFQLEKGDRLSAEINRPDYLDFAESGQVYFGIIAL

As usually defined, the AC50 is the concentration at which the activity in the assay is half-maximal. On to `CCNc1nc(NC(C)(C)C)nc(OC)n1`, for which the outcome is “inactive” in [1]; “inactive” in assay [2]; “inactive” in [3]; “inactive” in assay [4]; “inactive” in [5]; “inactive” in the assay with CD40, CD40 (gene 958). Besides, the outcome in assay [6], in assay [7], in [8], in [9], in [11] and in assay [13] was inactive. Besides, the outcome is “inactive” in the assay with CD38, CD38 (gene 952) and “inactive” with CD69, CD69 (gene 969). Also, the AC50 is 72.7 nM (active) in assay [10] and 5.59 µM (active) in assay [12].
In the case of `CC1(C)CC(O)CC(C)(C)N1[O]`, the outcome in assay [1] was “inactive”; in [2], “inactive”; in [3], “inactive”; in assay [4], “inactive”; in assay [5] it was “inactive”; in the assay with CD40, CD40 (gene 958), “inactive”. Further, the outcome in assay [6], in [7], in [8], in assay [9], in assay [10] and in assay [11] was inactive. Moreover, the outcome in [14] was “inactive”; in [12], “inactive”; in [13] it was “inactive”; in the assay with CD38, CD38 (gene 952) it was “inactive”; with CD69, CD69 (gene 969) it was “inactive”.
With `CC(C)c1cccc(C(C)C)c1N`, the outcome in [1] is “inactive”; in assay [2], “inactive”; in assay [3] it was “inactive”; in assay [4], “inactive”; in [5], “inactive”; with CD40, CD40 (gene 958) it was “inactive”. Also, the result in [6], in [7], in assay [8], in [9], in [10] and in assay [11] was inactive. Also, the outcome is “inactive” in assay [12]; “inactive” in assay [13]; “inactive” with CD38, CD38 (gene 952); “inactive” in the assay with CD69, CD69 (gene 969).
As to `C=CC(=O)NCOCCCC`, the outcome in assay [1] was “inactive”; in [2], “inactive”; in assay [3] it was “inactive”; in [4], “inactive”; in assay [5], “inactive”; with CD40, CD40 (gene 958), “inactive”. The result in assay [6], in assay [7], in assay [8], in assay [9], in [10] and in assay [11] was inactive. The outcome is “inactive” in assay [14]; “inactive” in [13]; “inactive” with CD38, CD38 (gene 952); “inactive” in the assay with CD69, CD69 (gene 969). Further, the AC50 in assay [12] was 20 µM (active).

(Values after PubChem BioAssay (EPA / NIEHS).)
